# Assay results published in PubChem BioAssay.
# Biological target: Follistatin (Homo sapiens) (UniProt P19883)
# Assay: follistatin binders on small-molecule microarrays, primary screen, biochemical, small-molecule microarray, 635/667 nm fluorescence (AID 1132)
# Conditions: FST binding, 635 nm fluorescence, higher = more signal
# Sequence of Follistatin (Homo sapiens) (P19883 whole entry, looked up): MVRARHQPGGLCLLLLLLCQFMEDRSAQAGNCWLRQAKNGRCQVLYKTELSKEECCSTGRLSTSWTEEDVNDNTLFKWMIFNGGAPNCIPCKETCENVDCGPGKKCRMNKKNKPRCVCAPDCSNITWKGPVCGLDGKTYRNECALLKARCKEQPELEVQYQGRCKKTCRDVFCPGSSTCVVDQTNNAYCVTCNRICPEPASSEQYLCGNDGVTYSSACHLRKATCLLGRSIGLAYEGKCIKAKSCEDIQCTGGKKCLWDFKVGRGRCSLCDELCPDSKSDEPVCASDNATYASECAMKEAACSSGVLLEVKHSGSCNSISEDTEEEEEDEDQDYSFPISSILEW
row,Compound,composite z-score
1,CCC#CCN(Cc1ccccc1Br)[C@H](/C=C/C1CC1)[C@@H](O)Cc1ccccc1,-0.837
2,CCCCN1CC=CC23O[C@@H]4/C=C\CCCOC(=O)C4[C@H]2C(=O)N(CCO)[C@@H]3C1=O (stereo partly specified),-1.03
3,C=CCNC(=O)[C@@H]1[C@H]2C(=O)O[C@H](c3ccccc3)[C@H](c3ccccc3)N2[C@H](c2ccccc2OCCO)[C@@]12C(=O)N(C(=O)OCCOC)c1ccc(C#CC3(O)CCCCCC3)cc12,1.34
4,O=C(C1N=C(c2ccc(OCCCO)cc2)N(c2ccccc2)O1)N1CCCCC1 (stereo unspecified),1.05
5,CN(C)CCCCCCNC(=O)[C@@H]1C[C@@H]2C(=O)N3CCC[C@H]3C(=O)N2[C@@H]1c1cccc(OCCO)c1,1.37
6,COC(=O)[C@@]1(Cc2ccccc2)[C@H]2c3cc(C(=O)N(C)C)n(Cc4ccc(C)o4)c3C[C@H]2CN1C(=O)c1ccccc1,0.764
7,O[C@@H](Cc1ccccc1)[C@@H](/C=C/C1CC1)N(CC#Cc1ccccc1)Cc1ccccc1Br,-1.12
8,COCC(=C=CC[C@H](O)c1ccc(OCCO)cc1)CCO,1.41
9,NCCCCCNC(=O)[C@H]1C[C@H]2C(=O)N3CCC[C@H]3C(=O)N2[C@H]1c1cccc(OCCO)c1,0.208
10,CCCC[C@@H]1C[C@H]1[C@@H](NC(=O)c1cccs1)c1ccccc1C(F)(F)F,-0.152
11,CCOC(=O)C[C@H]1[C@H](OC(=O)Cc2ccc3c(c2)OCO3)[C@@H](NC(=O)C2CCCCC2)c2cc(OCCCO)ccc2N1C(=O)c1ccccc1,-0.2
12,COc1cc(C(O)C2C=CC3C(=O)N(C)C(=O)C3N2Nc2ccccc2)cc(OC)c1OC (stereo unspecified),0.568
13,COc1ccc([Si](C)(C)[C@@H]2[C@@H](CC(=O)N3Cc4ccccc4C[C@H]3CO)O[C@]3(C(=O)N(Cc4ccc(N5C(=O)c6cccc7cccc5c67)cc4)c4ccccc43)[C@H]2C)cc1,1.33
14,C=CCC(OC(C)=O)[C@@H]1[C@@H](N(Cc2ccc(-c3cccc(C(F)(F)F)c3)o2)C(=O)c2ccc(-c3ccccc3)cc2)c2cc(OCCCO)ccc2N1C(=O)Cc1ccc2ccccc2c1 (stereo partly specified),0.438
15,C=CCNC(=O)[C@H]1[C@@H]2C(=O)O[C@@H](c3ccccc3)[C@@H](c3ccccc3)N2[C@@H](c2ccccc2OCCO)[C@]12C(=O)N(C(=O)OCCOC)c1ccc(C#CC3(O)CCCCCC3)cc12,0.785
16,COc1ccc([Si](C)(C)[C@@H]2[C@@H](CCO)O[C@]3(C(=O)N(Cc4cccc(NC(=O)[C@H](C)O)c4)c4ccccc43)[C@H]2C)cc1,0.393
17,CCCCC[C@H]1OC[C@@]23C=C(Br)[C@@H](CC12)[C@@]1(CO1)C3=O (stereo partly specified),0.0488
18,C=CCN1Cc2ccccc2[C@@H]2OC(c3ccc(OCCCO)cc3)=N[C@]2(CC=C)C1=O,1.49

row,Compound,composite z-score
1,Cc1ccc(NN2C(C(O)c3c(F)cccc3Cl)C=CC3C(=O)N(C4CCCCC4)C(=O)C32)cc1 (stereo unspecified),0.842
2,CCCCC(CC)C(O)C1C=CC2C(=O)N(c3ccccc3)C(=O)C2N1Nc1ccc(C#N)cc1 (stereo unspecified),1.07
3,NC(=O)[C@H]1[C@@H]2C(=O)O[C@@H](c3ccccc3)[C@@H](c3ccccc3)N2[C@@H](c2ccc(OCCO)cc2)[C@]12C(=O)Nc1ccc(C#CCCO)cc12,1.13
4,CCC1=C2CN(Cc3ccccc3)[C@@H](C(=O)Cc3ccccc3)C2C=CCC1 (stereo partly specified),0.578
5,[N-]=[N+]=Nc1ccccc1C[C@]1(C(=O)NCC(O)CO)COC(c2ccc(OCCCO)cc2)=N1 (stereo partly specified),-0.0953
6,CCCC=C(CCC)[C@@H](NP(=O)(c1ccccc1)c1ccccc1)c1ccc(-c2ccccc2)cc1,1.11
7,CCOC(=O)C[C@H]1[C@H](OC(=O)c2ccc(C(=O)c3ccccc3)cc2)[C@@H](NC(=O)c2ccc(-c3ccccc3)cc2)c2cc(OCCCO)ccc2N1C(=O)Cc1ccc(OC)cc1,0.51
8,CO[C@H]1O[C@H](CO)[C@@H](OC(=O)CCc2ccccc2)[C@@H]2OC(=O)[C@@H](Cc3ccccc3)C/C=C/C[C@H](Cc3ccccc3)C(=O)O[C@@H]12,1.28
9,CCOC(=O)C1=C[C@@H](c2ccccc2)N(S(=O)(=O)c2ccc(C)cc2)[C@H]1c1ccc(OC)cc1,0.609
10,[N-]=[N+]=Nc1ccccc1C[C@]1(C(=O)NCCN2CCOCC2)COC(c2ccc(OCCCO)cc2)=N1,1.02
11,COc1ccc([Si](C)(C)[C@H]2[C@H](CC(=O)N3Cc4ccccc4C[C@H]3CO)O[C@@]3(C(=O)N(Cc4ccc(N5CCOC5=O)cc4)c4ccccc43)[C@@H]2C)cc1,1.32
12,CS(=O)(=O)CCOC(=O)C1=CC(c2ccc(CO)cc2)=CC(C2CC2)N(Cc2sc3ccccc3c2Cl)C=C1C(=O)OCCS(C)(=O)=O (stereo unspecified),1.28
13,CCCCNC(=O)c1ccc(C#CC(C)(C)C)c(OC(C)=O)c1,0.665
14,O=C1C2C=CC(C(O)c3ccco3)N(Nc3ccccc3F)C2C(=O)N1c1ccccc1 (stereo unspecified),0.235
15,COc1cc(NN2C(C(O)c3ccco3)C=CC3C(=O)N(C)C(=O)C32)cc(OC)c1OC (stereo unspecified),-0.0496
16,COC(=O)[C@@]1(Cc2ccc(F)cc2)[C@H]2c3cc(C(=O)N(C)C)n(CCc4ccc(OC)c(Br)c4)c3C[C@H]2CN1C(=O)c1ccccc1,-0.0313
17,CC(C)[Si](C#CCCCC#N)(O[C@H](c1ccccc1)c1cn(Cc2ccccc2)nn1)C(C)C,0.793
18,COCCOC(=O)N1C(=O)[C@@]2(c3cc(C#CC4(O)CCCCCC4)ccc31)[C@H](C(=O)Nc1nc3ccccc3s1)[C@H]1C(=O)O[C@H](c3ccccc3)[C@H](c3ccccc3)N1[C@@H]2c1ccc(O)cc1,1.28
